# JMJD2A Tudor: qHTS Assay for Inhibitors of JMJD2A-Tudor Domain; Potency, µM (highest dose often 114 µM), for inactives: top-dose activity change, negative = inhibition, usual class: inhibitors; AlphaScreen JMJD2A-Tudor / H3K4me3 peptide binding; 390,000 compounds, 4.4% hits; also: % is scaled to controls: 0 for no effect and ±100 for the full control effect; nearly all actives have a fitted effect of over 50% in size
# Target sequence (O75164 whole entry, looked up, the tested form may be a part): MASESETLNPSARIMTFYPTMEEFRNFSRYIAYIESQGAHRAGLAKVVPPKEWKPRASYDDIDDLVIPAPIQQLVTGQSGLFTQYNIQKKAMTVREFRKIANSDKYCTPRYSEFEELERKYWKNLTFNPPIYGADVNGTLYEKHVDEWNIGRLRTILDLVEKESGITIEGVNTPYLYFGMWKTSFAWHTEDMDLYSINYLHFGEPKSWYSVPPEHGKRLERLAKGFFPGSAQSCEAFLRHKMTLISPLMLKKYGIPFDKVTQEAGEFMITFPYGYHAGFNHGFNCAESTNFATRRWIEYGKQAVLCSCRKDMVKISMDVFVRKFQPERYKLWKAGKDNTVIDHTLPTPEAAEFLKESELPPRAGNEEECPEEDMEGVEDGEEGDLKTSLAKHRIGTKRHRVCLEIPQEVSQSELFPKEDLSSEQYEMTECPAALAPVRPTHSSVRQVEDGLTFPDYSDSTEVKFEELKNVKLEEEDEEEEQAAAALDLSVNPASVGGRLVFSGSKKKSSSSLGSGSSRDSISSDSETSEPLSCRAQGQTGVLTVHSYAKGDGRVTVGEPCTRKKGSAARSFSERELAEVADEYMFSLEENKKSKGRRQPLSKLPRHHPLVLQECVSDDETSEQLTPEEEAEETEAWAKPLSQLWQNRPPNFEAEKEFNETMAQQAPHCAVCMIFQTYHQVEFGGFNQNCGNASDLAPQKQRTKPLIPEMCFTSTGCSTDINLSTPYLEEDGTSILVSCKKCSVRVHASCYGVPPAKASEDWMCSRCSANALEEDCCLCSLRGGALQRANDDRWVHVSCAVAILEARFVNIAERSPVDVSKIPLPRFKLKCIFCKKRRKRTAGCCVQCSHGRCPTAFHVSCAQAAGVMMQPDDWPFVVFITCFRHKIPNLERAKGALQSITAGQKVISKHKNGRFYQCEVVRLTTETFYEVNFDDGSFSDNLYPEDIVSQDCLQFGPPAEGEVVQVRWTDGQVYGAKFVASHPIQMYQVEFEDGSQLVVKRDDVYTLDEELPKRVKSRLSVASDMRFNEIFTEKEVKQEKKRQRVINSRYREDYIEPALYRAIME
# Sfp PPTase inh: qHTS Assay for Inhibitors of Bacillus subtilis Sfp phosphopantetheinyl transferase (PPTase) | Biochemical Sfp PPTase activity, qHTS | Potency, µM, for inactives: largest response in the series, negative = inhibition, most hits filed as inhibitors | 310,000 compounds, 3.5% hits | AID 1490, 2009;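 also: the enzyme is Sfp with the accession as filed and its product quenches rhodamine fluorescence; 0% = enzyme reaction without inhibitor and -100% = no enzyme wells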
#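 Fluorescence-quenching assay with 15 nM Sfp, 5 uM rhodamine-CoA and 12.5 uM BHQ-2-labelled ybbR peptide in pH 7.6 Hepes/MgCl2 buffer. Enzyme was pre-incubated with compound for 15 min at room temperature. Rate was taken from the 30-min fluorescence change (525/598 nm).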
# PLK1 PBD block: qHTS for Inhibitors of PLK1-PDB (polo-like kinase 1 - polo-box domain): Primary Screen. Serine/threonine-protein kinase PLK1 (Homo sapiens), P53350. Plk1 PBD binding of FITC phosphopeptide, fluorescence polarization. Potency, µM, for inactives: max response, negative = inhibition, usual class: inhibitors. 360,000 compounds, 2.8% hits; also: series mostly up to about 57 µM; % is scaled to controls: 0 for no effect and ±100 for the full control effect; nearly all actives have a fitted effect of over 65% in size
# BAZ2B block: qHTS Assay for Inhibitors of BAZ2B; Potency, µM (titrated, usually from 114 µM), without a hit: top-dose activity change, negative = inhibition, most hits filed as inhibitors; Bromodomain adjacent to zinc finger domain protein 2B (Homo sapiens), Q9UIF8; AlphaScreen BAZ2B-H3K14Ac peptide displacement; 360,000 compounds, 4.4% hits; also: % is scaled to controls: 0 for no effect and ±100 for the full control effect; nearly all actives have a fitted effect of over 60% in size
#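 Protein-peptide AlphaScreen: BAZ2B 50 nM, b-H3K14Ac 50 nM, 1x PBS pH 7.4 + 0.01% Tween-20. Preincubation 30 min RT; cpd 30 min RT (top 110 uM); beads 20 min RT, light-protected.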
# HP1b binding inh: HTS for Inhibitors of HP1-beta Chromodomain Interactions with Methylated Histone Tails | Chromobox protein homolog 1 (Homo sapiens), P83916 | AlphaScreen HP1-beta / biotin-H3K9me3 peptide binding | Potency, µM (highest dose often 114 µM), for the others: top-dose activity change, negative = inhibition, actives largely listed as inhibitors | 390,000 compounds, 0.56% hits | AID 540317, 2011; also: nearly all actives have a fitted effect of over 70% in size
#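 AlphaScreen: HP1-beta (50 nM) preformed 30 min with biotin-H3(1-18)K9me3 peptide (50 nM) in PBS pH 7.4, 0.01% Tween-20. Compound added for 30 min at RT, then streptavidin donor/nickel chelate acceptor beads (10 ug/mL) for 30 min.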
# G9a inh: qHTS Assay for Inhibitors of Histone Lysine Methyltransferase G9a. 350,000 compounds, 8.8% hits. Potency, µM (series often up to 102 µM), inactives show at the highest dose activity, negative = inhibition, most hits filed as inhibitors. AID 504332, 2011. G9a H3K9 monomethylation, AlphaScreen, 2 h. Histone-lysine N-methyltransferase EHMT2 (Homo sapiens), Q96KQ7; also: % is scaled to controls: 0 for no effect and ±100 for the full control effect; nearly all actives have a fitted effect of over 75% in size
#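 Signal arises when biotinylated H3K9 peptide, once monomethylated, bridges streptavidin donor and antibody-captured acceptor beads. Enzyme at 20 nM was preincubated 15 min with test compounds; peptide 500 nM and SAM 20 uM then reacted for 2 h.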
# An asterisk follows results filed as active; ? = inconclusive; . = not tested or not shown; [ ] = another dose, or the depositor's remark. Only some compounds are listed: those with a hit (about 12% of all), similar ones and a draw of the others. Calls follow the shape of the dose curve; as a rule, active = well fitted curve in the direction sought with a large enough effect; inconclusive = small, poorly fitted or top-dose-only effect, or another doubt; inactive = no such curve, though single readings can be large; an effect the other way counts as inactive or inconclusive. Potency is read from the fitted curve at half-maximal effect.
SMILES,JMJD2A Tudor,Sfp PPTase inh,PLK1 PBD block,BAZ2B block,HP1b binding inh,G9a inh
Cc1ccc(-c2ccc3nnc(SCC(N)=O)n3n2)cc1,2%,-1%,-6%,-11%,39%,45µM*
COc1ccc(C(=O)NCC(c2ccc3c(c2)OCO3)N2CCN(C)CC2)cc1 (centres undefined),2%,.,.,1%,29%[57 µM],-4%[59 µM]
CC1CCCN(CCCNC(=O)CN2C(=O)CSc3ccc(S(=O)(=O)N4CCOCC4)cc32)C1 (centres undefined),-5%,7%,-19%,-6%[57.1 µM],74%,9%
CC(=O)Nc1cccc(Nc2nc3ccccc3n3c(C)nnc23)c1,-9%,.,.,-1%,34%,1%[59 µM]
O=C(CSc1nc2ccccc2[nH]1)c1ccc(Cl)s1,-18%,-8%,-14%,-3%,2%,?
COc1ccc(-c2sc(C(=O)c3ccc(Cl)cc3Cl)cc2CC(=O)O)cc1,11%,5%,-16%,13%,16%,16%
Cc1[nH]c2ccc(Br)cc2c(=S)c1C/C=C/Cl,-31%,10%,24µM*,?,3%,35µM*
Cc1nc(C)c(C(=O)NCc2ccccc2Cl)o1,?,89µM*,21µM*,-2%,-20%,?
COc1ccccc1N1CCN(c2ncnc3c2c(-c2ccccc2)cn3-c2cccc(C)c2)CC1,-31%,.,.,?,16%,-8%[59 µM]
Cc1ccc(N2C(=O)CC(Sc3ccccc3C(=O)O)C2=O)cc1 (centres undefined),?,?,-3%,-7%,40%,?
Cc1cccc(-c2noc(CNC(=O)c3ccoc3C)n2)c1,-23%,32µM*,?,-24%,31%,15%
NC1(C(=O)O)CCCC1,.,-11%,.,.,.,-33%[2.33 µM]
O=C(CSc1nncc2ccccc12)Nc1ccccc1,-1%,7%,-8%,0%,15%,?
Cc1nn(-c2ccccc2)c(/N=C/c2ccc(O)cc2)c1-c1ccccc1,1%,11%,-10%,8%,34%,13%[59 µM]
Cc1ccccc1N=Cc1cc2c(cc1[N+](=O)[O-])OCO2,?,-10%,-13%,?,-28%,45µM*
O=C(CSc1nnc(C2COc3ccccc3O2)o1)N1CCN(c2ccccc2)CC1 (centres undefined),1%,25%,1%,-1%,46%,2%
CN(C)c1ccc(CN(Cc2ccco2)C(=O)c2ccc(C(C)(C)C)cc2)cc1,13µM*,.,.,11µM*,?,11µM*
COc1cccc(C2/C(=C(\O)c3ccc4c(c3)OCCO4)C(=O)C(=O)N2CCCN2CCOCC2)c1OC (centres undefined),-2%,14%,-2%,-3%,54%,3.5µM*
Cc1csc(CNc2ncnc3cc(-c4ccc5c(c4)OCO5)ccc23)n1,56µM*,.,.,.,.,.
c1ccc(CN=C2NN=C(c3ccccc3)CS2)cc1,?,-2%,-29%,?,-21%,40µM*
COc1ccc2c(c1)-c1nc(/N=C/c3ccc(O)cc3)sc1CC2,?,-8%,-10%,50µM*,-16%,?
COc1ccc(CN(C)CC(=O)NC(C)c2ccccc2)c(OC)c1 (centres undefined),1.8µM*,-21%,-3%,56µM*,?,?
COc1ccc(CNCCC(c2ccccc2)c2ccc3c(c2)OCO3)cc1 (centres undefined),-31%,35µM*,3%,?,16%,20µM*
C/C(=N/NC(=O)c1cc2ccccc2cc1O)C1C(=O)c2ccccc2C1=O,16µM*,0%,9.5µM*,?,22µM*,40µM*
CC1CCC(NS(=O)(=O)c2ccc(Cl)nc2)CC1 (centres undefined),2%,.,-9%,14%,25%,50µM*
SMILES,JMJD2A Tudor,Sfp PPTase inh,PLK1 PBD block,BAZ2B block,HP1b binding inh,G9a inh
COc1ccc(N2CCN(C(c3cccc(OC)c3OC)c3nnnn3C3CCCC3)CC2)cc1 (centres undefined),45µM*,-7%,-11%,40µM*,?,13µM*
Cc1cccc(NC(=S)N(CCCN2CCOCC2)Cc2ccccn2)c1,-14%,8%,-8%,5%,0%,5%[59 µM]
O=C(Nc1cccnc1Cl)c1ccc(=O)oc1,?,?,-12%,56µM*,2%,35µM*
Cc1cc(Nc2ccc(Br)c(C)c2)n2nc(C)nc2n1,?,3%,30µM*,-3%,3%,-9%
CO/N=C\[C@@H](NS(=O)(=O)c1ccc(C)cc1)[C@H](C)/C=C\CC(=O)OC,.,-1%,.,.,.,.
c1ccc2c(c1)oc1c(NCC3CCCO3)ncnc12 (centres undefined),-11%,2%,-4%,-35%,31%,.
Cc1cc(O)ccc1Nc1nc(-c2cccs2)cs1,?,-18%,-27%,?,-16%,45µM*
CCSc1nc(-c2cccs2)nc2ccccc12,?,-7%,24µM*,471%,69%,148%
Cc1cc(N/N=C/c2ccccc2Br)nc2ccccc12,-32%,?,0%,-3%,27%,31%
COc1ccccc1N1CCN(/N=C/C=C\c2ccco2)CC1,56µM*,79µM*,-5%,50µM*,-55%,35µM*
CCOc1ccc(NC(=O)Cn2ccn3nc(-c4ccc(OC)c(OC)c4)cc3c2=O)cc1,-5%,.,.,-8%,21%,6%[59 µM]
Cc1ccc(Oc2ccc(C(=O)NCc3ccncc3)cc2)cc1,-31%,6%,-6%,-17%,27%,1%
CCCc1cc(C(=O)Cc2ccc(F)cc2)c(O)cc1O,-21%[11.4 µM],-16%,-6%,9%,88%,-12%[12.7 µM]
Cc1noc(C)c1C(=O)OCC(=O)Nc1c(F)cccc1F,?,15%,8.4µM*,.,-11%,9%
COc1cc(Br)c(CC2c3cc(OC)c(OC)cc3CCN2C)cc1OC (centres undefined),-12%,4%,-12%,.,5%,.
Cc1ccc(N2CCN(/N=C/c3ccccc3[N+](=O)[O-])CC2)cc1,?,7%,-1%,?,?,7.9µM*
Cn1nnnc1Sc1ncnc2scc(-c3ccccc3C#N)c12,-14%,.,.,.,.,.
COc1ccc(NC(=O)CN(C)CC(=O)Nc2ccccc2SC)cc1,32µM*,?,-15%,20µM*,?,8.9µM*
COc1cc(OC)c2ccc(=O)oc2c1C(CCN1CCOCC1)c1ccc(N(C)C)cc1 (centres undefined),.,-3%,.,.,.,28µM*

# From PubChem BioAssay
